# Measured values as given in article PMC7862700, “An all-to-all approach to the identification of sequence-specific readers for epigenetic DNA modifications on cytosine”.
# Assays:
# Assay in all cases: DAPPL (digital affinity profiling via proximity ligation, sequencing); 10 mM Tris-HCl pH 7.5, 50 mM NaCl, 1 mM DTT, 4% glycerol, room temperature, 30 min; GST-TFs on glutathione beads, 16-mer random dsDNA library, 0.1% formaldehyde crosslink after washing; high values mean tight binding
# Conditions in all cases: protein: recombinant; tags: N-terminal GST; dsDNA, one strand shown
# ERF = biological target: T1, ERF (Homo sapiens, UniProt P50548 1-548)
# T1 sequence: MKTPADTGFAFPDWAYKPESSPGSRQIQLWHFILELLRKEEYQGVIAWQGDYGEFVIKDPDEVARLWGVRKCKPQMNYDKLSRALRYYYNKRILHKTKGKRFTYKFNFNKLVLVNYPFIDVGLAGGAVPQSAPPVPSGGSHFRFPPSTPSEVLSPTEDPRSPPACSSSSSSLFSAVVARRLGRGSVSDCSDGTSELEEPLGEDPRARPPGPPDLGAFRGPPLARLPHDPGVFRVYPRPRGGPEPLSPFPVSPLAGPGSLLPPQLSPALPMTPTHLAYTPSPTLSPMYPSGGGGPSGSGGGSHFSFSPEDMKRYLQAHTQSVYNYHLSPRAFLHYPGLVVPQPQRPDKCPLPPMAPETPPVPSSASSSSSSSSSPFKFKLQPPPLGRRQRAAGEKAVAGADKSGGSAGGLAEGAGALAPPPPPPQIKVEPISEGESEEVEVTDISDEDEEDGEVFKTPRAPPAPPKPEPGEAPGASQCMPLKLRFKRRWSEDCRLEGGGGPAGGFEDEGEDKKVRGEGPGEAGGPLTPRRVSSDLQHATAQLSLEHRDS
# Method in brief: (§1)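 Binding signal is each hexamer's read frequency for a factor divided by its frequency in the tag-only sample. The factors were GST-fused human transcription factors from yeast, captured on glutathione beads, DNA-barcoded and pooled with that sample. Pools were incubated with 200 nmole of a random double-stranded 16-mer DNA library in Tris/NaCl/DTT/glycerol buffer at room temperature for 30 min, then washed, crosslinked with 0.1% formaldehyde, proximity-ligated with BsaI/T4 ligase (1 h, 37 °C), PCR-amplified and sequenced on an Illumina NextSeq500.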
# ETV3L = biological target: T2, ETV3L (Homo sapiens, UniProt Q6ZN32 1-361)
# T2 sequence: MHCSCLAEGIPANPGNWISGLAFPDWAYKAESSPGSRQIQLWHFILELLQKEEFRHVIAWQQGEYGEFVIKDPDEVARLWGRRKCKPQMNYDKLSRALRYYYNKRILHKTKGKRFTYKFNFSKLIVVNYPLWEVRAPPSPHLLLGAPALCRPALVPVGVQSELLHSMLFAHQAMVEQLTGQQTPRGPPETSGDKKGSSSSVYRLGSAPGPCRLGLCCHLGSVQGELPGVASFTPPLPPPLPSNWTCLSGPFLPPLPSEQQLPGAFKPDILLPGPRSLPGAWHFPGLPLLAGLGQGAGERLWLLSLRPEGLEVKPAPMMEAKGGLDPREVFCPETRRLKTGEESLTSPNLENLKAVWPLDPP
# Method in brief: as §1
# ETS2 = biological target: T3, ETS2 (Homo sapiens, UniProt P15036 1-469)
# T3 sequence: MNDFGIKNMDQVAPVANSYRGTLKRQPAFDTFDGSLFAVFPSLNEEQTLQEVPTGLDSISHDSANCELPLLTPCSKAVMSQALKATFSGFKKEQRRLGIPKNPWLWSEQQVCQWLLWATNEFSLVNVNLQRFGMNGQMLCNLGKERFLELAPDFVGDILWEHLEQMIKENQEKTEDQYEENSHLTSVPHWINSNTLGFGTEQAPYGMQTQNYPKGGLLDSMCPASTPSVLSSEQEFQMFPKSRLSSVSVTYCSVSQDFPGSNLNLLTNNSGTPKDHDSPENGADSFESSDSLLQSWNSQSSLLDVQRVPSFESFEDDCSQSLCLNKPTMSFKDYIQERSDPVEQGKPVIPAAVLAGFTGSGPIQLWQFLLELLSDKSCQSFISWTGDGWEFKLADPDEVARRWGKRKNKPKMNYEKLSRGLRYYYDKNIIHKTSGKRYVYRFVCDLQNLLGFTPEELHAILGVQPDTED
# Method in brief: as §1
# SPDEF = biological target: T4, SPDEF (Homo sapiens, UniProt O95238 1-335)
# T4 sequence: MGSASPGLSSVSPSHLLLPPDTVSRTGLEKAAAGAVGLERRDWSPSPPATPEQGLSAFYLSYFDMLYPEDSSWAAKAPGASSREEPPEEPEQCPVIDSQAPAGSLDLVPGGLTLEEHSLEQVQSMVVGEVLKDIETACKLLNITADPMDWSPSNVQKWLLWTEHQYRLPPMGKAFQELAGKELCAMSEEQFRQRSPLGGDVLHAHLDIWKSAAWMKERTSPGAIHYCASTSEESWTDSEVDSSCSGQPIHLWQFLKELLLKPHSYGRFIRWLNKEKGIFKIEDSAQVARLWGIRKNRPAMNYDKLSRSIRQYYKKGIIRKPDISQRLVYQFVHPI
# Method in brief: as §1
# ETV7 = biological target: T5, ETV7 (Homo sapiens, UniProt Q9Y603 1-341)
# T5 sequence: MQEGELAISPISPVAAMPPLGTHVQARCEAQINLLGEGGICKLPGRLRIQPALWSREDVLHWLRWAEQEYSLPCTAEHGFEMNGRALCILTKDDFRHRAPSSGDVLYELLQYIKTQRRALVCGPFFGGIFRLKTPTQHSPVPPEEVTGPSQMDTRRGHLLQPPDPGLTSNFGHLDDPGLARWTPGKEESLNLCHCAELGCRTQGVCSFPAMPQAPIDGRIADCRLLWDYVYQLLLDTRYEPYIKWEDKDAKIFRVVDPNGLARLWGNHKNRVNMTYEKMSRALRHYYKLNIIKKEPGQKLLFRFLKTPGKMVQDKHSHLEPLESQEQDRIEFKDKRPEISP
# Method in brief: as §1
# ELF5 = biological target: T6, ELF5 (Homo sapiens, UniProt Q9UKW6-2 1-255)
# T6 sequence: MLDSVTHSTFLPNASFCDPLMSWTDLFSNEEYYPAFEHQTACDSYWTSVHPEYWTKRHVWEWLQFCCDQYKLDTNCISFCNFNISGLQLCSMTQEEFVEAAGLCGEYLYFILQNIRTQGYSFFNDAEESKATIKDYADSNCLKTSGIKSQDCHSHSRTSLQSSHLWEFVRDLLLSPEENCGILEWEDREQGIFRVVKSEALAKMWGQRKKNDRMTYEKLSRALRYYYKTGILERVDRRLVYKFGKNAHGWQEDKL
# Method in brief: as §1
# ETV3 = biological target: T7, ETV3 (Homo sapiens, UniProt P41162-2 1-143)
# T7 sequence: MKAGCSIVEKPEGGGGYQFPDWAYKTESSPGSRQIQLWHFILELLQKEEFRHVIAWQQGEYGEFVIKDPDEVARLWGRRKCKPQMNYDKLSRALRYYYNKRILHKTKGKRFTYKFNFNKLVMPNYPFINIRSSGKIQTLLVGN
# Method in brief: as §1
# ETV6 = ETV6 (Homo sapiens, UniProt P41212 1-452)
# Sequence of ETV6 (P41212 whole entry): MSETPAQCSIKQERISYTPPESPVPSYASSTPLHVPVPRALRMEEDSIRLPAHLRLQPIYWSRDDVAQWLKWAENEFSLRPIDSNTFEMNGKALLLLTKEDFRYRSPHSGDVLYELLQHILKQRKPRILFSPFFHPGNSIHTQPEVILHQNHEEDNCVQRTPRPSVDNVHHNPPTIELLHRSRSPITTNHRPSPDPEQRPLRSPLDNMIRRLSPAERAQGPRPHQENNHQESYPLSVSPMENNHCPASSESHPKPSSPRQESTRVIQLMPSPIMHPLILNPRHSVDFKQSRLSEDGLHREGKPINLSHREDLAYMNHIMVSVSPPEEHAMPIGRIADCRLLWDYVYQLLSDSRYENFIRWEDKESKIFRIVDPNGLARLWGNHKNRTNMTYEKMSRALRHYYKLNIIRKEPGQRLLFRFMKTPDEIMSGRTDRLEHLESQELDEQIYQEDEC
# Method in brief: as §1
Sequence,binding signal (ERF),binding signal (ETV3L),binding signal (ETS2),binding signal (SPDEF),binding signal (ETV7),binding signal (ELF5),binding signal (ETV3),binding signal (ETV6)
ACATTC,"1.42 fold enrichment (6-mer frequency, TF over GST control)","1.3 fold enrichment (6-mer frequency, TF over GST control)","1.3 fold enrichment (6-mer frequency, TF over GST control)","1.27 fold enrichment (6-mer frequency, TF over GST control)","1.31 fold enrichment (6-mer frequency, TF over GST control)","1.36 fold enrichment (6-mer frequency, TF over GST control)","1.31 fold enrichment (6-mer frequency, TF over GST control)","1.4 fold enrichment (6-mer frequency, TF over GST control)"
AATAGA,"1.19 fold enrichment (6-mer frequency, TF over GST control)","1.16 fold enrichment (6-mer frequency, TF over GST control)","1.1 fold enrichment (6-mer frequency, TF over GST control)","1.05 fold enrichment (6-mer frequency, TF over GST control)","1.17 fold enrichment (6-mer frequency, TF over GST control)","1.11 fold enrichment (6-mer frequency, TF over GST control)","1.09 fold enrichment (6-mer frequency, TF over GST control)","1.17 fold enrichment (6-mer frequency, TF over GST control)"
CCGGTT,"1.82 fold enrichment (6-mer frequency, TF over GST control)","1.94 fold enrichment (6-mer frequency, TF over GST control)","1.96 fold enrichment (6-mer frequency, TF over GST control)","2.99 fold enrichment (6-mer frequency, TF over GST control)","1.77 fold enrichment (6-mer frequency, TF over GST control)","2.37 fold enrichment (6-mer frequency, TF over GST control)","2.05 fold enrichment (6-mer frequency, TF over GST control)","2.19 fold enrichment (6-mer frequency, TF over GST control)"
ACAAAA,"1.18 fold enrichment (6-mer frequency, TF over GST control)","1.2 fold enrichment (6-mer frequency, TF over GST control)","1.2 fold enrichment (6-mer frequency, TF over GST control)","1.11 fold enrichment (6-mer frequency, TF over GST control)","1.15 fold enrichment (6-mer frequency, TF over GST control)","1.21 fold enrichment (6-mer frequency, TF over GST control)","1.13 fold enrichment (6-mer frequency, TF over GST control)","1.17 fold enrichment (6-mer frequency, TF over GST control)"
CAACCC,"1.22 fold enrichment (6-mer frequency, TF over GST control)","1.25 fold enrichment (6-mer frequency, TF over GST control)","1.28 fold enrichment (6-mer frequency, TF over GST control)","1.2 fold enrichment (6-mer frequency, TF over GST control)","1.15 fold enrichment (6-mer frequency, TF over GST control)","1.2 fold enrichment (6-mer frequency, TF over GST control)","1.27 fold enrichment (6-mer frequency, TF over GST control)","1.22 fold enrichment (6-mer frequency, TF over GST control)"
GAAGCA,"1.24 fold enrichment (6-mer frequency, TF over GST control)","1.18 fold enrichment (6-mer frequency, TF over GST control)","1.32 fold enrichment (6-mer frequency, TF over GST control)","1.33 fold enrichment (6-mer frequency, TF over GST control)","1.37 fold enrichment (6-mer frequency, TF over GST control)","1.4 fold enrichment (6-mer frequency, TF over GST control)","1.36 fold enrichment (6-mer frequency, TF over GST control)","1.43 fold enrichment (6-mer frequency, TF over GST control)"
ACATGT,"1.15 fold enrichment (6-mer frequency, TF over GST control)","1.19 fold enrichment (6-mer frequency, TF over GST control)","1.15 fold enrichment (6-mer frequency, TF over GST control)","1.19 fold enrichment (6-mer frequency, TF over GST control)","1.16 fold enrichment (6-mer frequency, TF over GST control)","1.12 fold enrichment (6-mer frequency, TF over GST control)","1.16 fold enrichment (6-mer frequency, TF over GST control)","1.14 fold enrichment (6-mer frequency, TF over GST control)"
ATGTGG,"1.15 fold enrichment (6-mer frequency, TF over GST control)","1.16 fold enrichment (6-mer frequency, TF over GST control)","1.18 fold enrichment (6-mer frequency, TF over GST control)","1.05 fold enrichment (6-mer frequency, TF over GST control)","1.08 fold enrichment (6-mer frequency, TF over GST control)","1.15 fold enrichment (6-mer frequency, TF over GST control)","1.19 fold enrichment (6-mer frequency, TF over GST control)","1.2 fold enrichment (6-mer frequency, TF over GST control)"
CTCCAT,"1.37 fold enrichment (6-mer frequency, TF over GST control)","1.21 fold enrichment (6-mer frequency, TF over GST control)","1.36 fold enrichment (6-mer frequency, TF over GST control)","1.39 fold enrichment (6-mer frequency, TF over GST control)","1.13 fold enrichment (6-mer frequency, TF over GST control)","1.24 fold enrichment (6-mer frequency, TF over GST control)","1.27 fold enrichment (6-mer frequency, TF over GST control)","1.35 fold enrichment (6-mer frequency, TF over GST control)"
CCATCC,"1.12 fold enrichment (6-mer frequency, TF over GST control)","1.31 fold enrichment (6-mer frequency, TF over GST control)","1.23 fold enrichment (6-mer frequency, TF over GST control)","1.56 fold enrichment (6-mer frequency, TF over GST control)","1.24 fold enrichment (6-mer frequency, TF over GST control)","1.3 fold enrichment (6-mer frequency, TF over GST control)","1.27 fold enrichment (6-mer frequency, TF over GST control)","1.2 fold enrichment (6-mer frequency, TF over GST control)"
ACGACG,"1.14 fold enrichment (6-mer frequency, TF over GST control)","1.08 fold enrichment (6-mer frequency, TF over GST control)","1.12 fold enrichment (6-mer frequency, TF over GST control)","1.14 fold enrichment (6-mer frequency, TF over GST control)","1.25 fold enrichment (6-mer frequency, TF over GST control)","1.15 fold enrichment (6-mer frequency, TF over GST control)","1.16 fold enrichment (6-mer frequency, TF over GST control)","1.2 fold enrichment (6-mer frequency, TF over GST control)"
GGGCTC,"1.28 fold enrichment (6-mer frequency, TF over GST control)","1.32 fold enrichment (6-mer frequency, TF over GST control)","1.14 fold enrichment (6-mer frequency, TF over GST control)","1.09 fold enrichment (6-mer frequency, TF over GST control)","1.18 fold enrichment (6-mer frequency, TF over GST control)","1.12 fold enrichment (6-mer frequency, TF over GST control)","1.22 fold enrichment (6-mer frequency, TF over GST control)","1.19 fold enrichment (6-mer frequency, TF over GST control)"
